The list is not random: actives were taken first. Their share in the collection is about 3.1%.
EPAC1 ag val: Validation qHTS for agonist of cAMP-regulated guanine nucleotide exchange factor 3 (EPAC1) | actives 1% (n = 16,000) | EPAC1 Rap1b BODIPY-GDP exchange, fluorescence | AID 1645883, 2021 | Potency, µM, hits mostly activators; also: nearly all actives have a fitted effect of over 70% in size
EPAC2 antag: Validation qHTS for antagonist of cAMP-regulated guanine nucleotide exchange factor 4 (EPAC2) | Rap guanine nucleotide exchange factor 4 (Homo sapiens), Q8WZA2 | EPAC2 Rap1B BODIPY-GDP exchange, fluorescence | Potency, µM (doses to about 112 µM), actives largely listed as inhibitors | actives 1.7% (n = 16,000); also: nearly all actives have a fitted effect of over 40% in size
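Normalized against a 6.5 mM cAMP agonist control, compounds were tested on 100 nM EPAC2 exchanging Rap1B-bound BODIPY-GDP (250 nM) for 50 uM GDP. Fluorescence drop (ex 480, em 540 nm) was tracked at room temperature over 30 min at 5-min intervals.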
A number is an active result; ! = not active in a repeat. Calls follow the shape of the dose curve; as a rule, active = well fitted curve in the direction sought with a large enough effect; inconclusive = small, poorly fitted or top-dose-only effect, or another doubt; inactive = no such curve, though single readings can be large; an effect the other way counts as inactive or inconclusive.

What do the screens show for `CO[C@H]1[C@H](NC(=O)c2cccs2)c2ccccc2C12CCN(Cc1cccn1-c1ccccn1)CC2`?
EPAC1 ag val: inactive; EPAC2 antag: inactive

How did COc1cc(-c2ccc(N=Nc3ccc4c(S(=O)(=O)O)cc(S(=O)(=O)O)c(N)c4c3O)c(OC)c2)ccc1N=Nc1ccc2c(S(=O)(=O)O)cc(S(=O)(=O)O)c(N)c2c1O do in these assays?
EPAC1 ag val: inactive; EPAC2 antag: 28.2µM!

How did C=CC[N@@+]12CC[C@@]34c5ccccc5N5/C=C6/[C@H]7C[C@H]8[C@@]9(CC[N@@+]8(CC=C)C/C7=C/CO)c7ccccc7N(/C=C(/[C@@H](C[C@@H]31)/C(=C\CO)C2)[C@H]54)[C@@H]69 do in these assays?
EPAC1 ag val: inactive; EPAC2 antag: inactive

Results for Oc1c(Cl)cc(Cl)cc1Sc1cc(Cl)cc(Cl)c1O ?
EPAC1 ag val: inactive; EPAC2 antag: 56.2µM

How did COC(=O)C1=C(C)NC(C)=C(C(=O)OCC(C)C)C1c1ccccc1[N+](=O)[O-] (stereo unspecified) do in these assays?
EPAC1 ag val: inactive; EPAC2 antag: inconclusive

How did Nc1cc(-c2ccncc2)c[nH]c1=O do in these assays?
EPAC1 ag val: inconclusive; EPAC2 antag: 35µM!

How did CC(C)c1c(C(=O)N(C)Cc2cccc3ncccc23)cnn1-c1nccc(-c2ccccc2F)n1 do in these assays?
EPAC1 ag val: inactive; EPAC2 antag: inactive

How did N[C@@H](Cc1ccc(O)c(O)c1)C(=O)O do in these assays?
EPAC1 ag val: inactive; EPAC2 antag: inactive

Results for O=C(c1ccco1)N1CCC2(CC1)CN(c1cccc(-c3ccccc3)c1)C2 ?
EPAC1 ag val: 100µM; EPAC2 antag: inconclusive

Results for O=C1NC(=O)/C(=C/c2ccc(-c3ccc(F)cc3O)o2)S1 ?
EPAC1 ag val: inactive; EPAC2 antag: 7.9µM

Results for COc1cccc2c1C(=O)c1c(O)c3c(c(O)c1C2=O)C[C@@](O)(C(=O)CO)C[C@@H]3O[C@H]1C[C@H](N)[C@H](O[C@@H]2CCCCO2)[C@H](C)O1 ?
EPAC1 ag val: inactive; EPAC2 antag: inactive

How did Cc1cc(C(=O)NCc2nc(-c3ccccc3NC(=O)C3CCCO3)oc2C)nc(C)n1 (stereo unspecified) do in these assays?
EPAC1 ag val: inactive; EPAC2 antag: inconclusive

How did CC(C)(CNC(=O)c1cnn(-c2ncc3c(n2)-c2ccccc2CCC3)c1C1CC1)N1CCOCC1 do in these assays?
EPAC1 ag val: inactive; EPAC2 antag: inactive

Results for O=C1CCC[C@@H]2CC(N(Cc3cc4ccccc4s3)c3ccccc3)C[C@@H]3CCN1[C@H]23 (stereo partly specified) ?
EPAC1 ag val: 100µM; EPAC2 antag: inactive

Results for COc1ccc(-c2nc3cnc(N(C)C)nc3n(-c3ccccc3)c2=O)cc1 ?
EPAC1 ag val: inactive; EPAC2 antag: inactive

What do the screens show for `O=C(NCCc1ccccn1)c1cnn(-c2ncc3c(n2)-c2ccccc2CC3)c1C1CC1`?
EPAC1 ag val: inactive; EPAC2 antag: inactive

How did Clc1ccc(C(c2ccccc2Cl)C(Cl)Cl)cc1 (stereo unspecified) do in these assays?
EPAC1 ag val: inconclusive; EPAC2 antag: 14µM!

What do the screens show for `COC(=O)N1CCC2(CC1)CCN(c1cccc(-c3ccccc3)c1)CC2`?
EPAC1 ag val: 100µM; EPAC2 antag: inactive

Results for CN1CCN(c2ncc3nc(-c4cccs4)c(=O)n(CCc4ccccc4)c3n2)CC1 ?
EPAC1 ag val: 112µM; EPAC2 antag: inactive

Results for CC(CCc1ccc(O)cc1)N1CCOc2c(O)cc(-c3nc4ccccc4s3)cc2C1 (stereo unspecified) ?
EPAC1 ag val: inactive; EPAC2 antag: inactive

What do the screens show for `COC(=O)[C@H]1[C@H]2C[C@@H]3c4[nH]c5cc(OC)ccc5c4CCN3C[C@H]2C[C@@H](OC(=O)COc2ccc(OC)cc2)[C@@H]1OC`?
EPAC1 ag val: inactive; EPAC2 antag: inactive

Results for C=C1CC[C@H](O)CC1=C/C=C1\CCC[C@]2(C)[C@@H]([C@H](C)CC[C@@H](O)C(C)(C)O)CC[C@@H]12 ?
EPAC1 ag val: inactive; EPAC2 antag: inactive

What do the screens show for `COc1ccc(OC)c(-c2ccc(O)c(CN3CCc4c([nH]c5ccccc45)C3)c2)c1`?
EPAC1 ag val: inactive; EPAC2 antag: inactive

What do the screens show for `O=C(O)CN(CC(=O)O)CC1=CC2C(=CC1=O)Oc1cc(O)c(CN(CC(=O)O)CC(=O)O)cc1C21OC(=O)c2ccccc21` (stereo unspecified)?
EPAC1 ag val: inconclusive; EPAC2 antag: inactive

Results for O=C(Nc1ccc(/C=C/c2ccc(NC(=O)c3cc(S(=O)(=O)O)c4cccnc4c3O)cc2S(=O)(=O)O)c(S(=O)(=O)O)c1)c1cc(S(=O)(=O)O)c2cccnc2c1O ?
EPAC1 ag val: inconclusive; EPAC2 antag: 22µM

Results for COc1ccccc1CC(=O)NCC1Cc2cc(F)cc(-c3cncnc3)c2O1 (stereo unspecified) ?
EPAC1 ag val: inactive; EPAC2 antag: inactive

Results for O=C(NOCC1CC1)c1ccc(F)c(F)c1Nc1ccc(I)cc1Cl ?
EPAC1 ag val: inconclusive; EPAC2 antag: inactive

Results for COC(=O)C1=C(C)NC(C)=C(C(=O)OC)C1c1ccccc1[N+](=O)[O-] ?
EPAC1 ag val: inactive; EPAC2 antag: inconclusive
